Source: PubChem BioAssay
KB-V1 MDR tox: qHTS assay for MDR1-selective chemotherapeutics: Primary screen using the drug-selected MDR subline cells KB-V1 | KB-V1 MDR cells viability, CellTiter-Glo, 72 h | Potency, µM (highest dose often 46.1 µM), actives largely listed as cytotoxic | 400,000 compounds, 3.4% hits | AID 1347076, 2019; note: potency is the fitted concentration of half-maximal effect; nearly all actives have a fitted effect of over 60% in size
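Drug-selected KB-V1 cells, grown in DMEM lacking phenol red with 10% FBS, receive compound titrations; after three days at 37 degrees C, surviving cell ATP is quantified by CellTiter-Glo luminescence and responses normalized and curve-fitted.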
PI4K2A inh: qHTS for small molecular inhibitors of PI4K2A; activity change, negative = inhibition, % at 76.9 µM; 420,000 compounds, 0.13% hits; Phosphatidylinositol 4-kinase type 2-alpha (Homo sapiens), Q9BTU6; purified PI4K2A, ADP-Glo luminescence, 1 h; hits give low values; in the data active = activity change below about -50%; inconclusive = mostly about -30% to -49%;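 note: -100% = wells without enzyme as full effect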
Target sequence (Q9BTU6 whole entry, looked up): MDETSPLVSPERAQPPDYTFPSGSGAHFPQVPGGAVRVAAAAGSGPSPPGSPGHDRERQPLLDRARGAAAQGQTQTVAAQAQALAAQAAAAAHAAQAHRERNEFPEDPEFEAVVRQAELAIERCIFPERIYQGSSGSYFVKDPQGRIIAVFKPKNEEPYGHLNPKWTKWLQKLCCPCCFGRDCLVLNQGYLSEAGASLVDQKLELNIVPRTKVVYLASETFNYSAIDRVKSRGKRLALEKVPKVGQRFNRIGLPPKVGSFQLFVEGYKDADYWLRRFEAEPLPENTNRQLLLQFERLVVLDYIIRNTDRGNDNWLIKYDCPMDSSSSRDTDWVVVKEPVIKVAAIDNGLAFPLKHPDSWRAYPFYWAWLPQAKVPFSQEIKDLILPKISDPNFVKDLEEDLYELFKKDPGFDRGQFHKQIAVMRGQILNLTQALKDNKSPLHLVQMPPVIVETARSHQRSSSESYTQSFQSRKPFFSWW
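PI4K2A activity was measured by ADP-Glo luminescence: enzyme (4 ug/mL stock) and phosphatidylinositol (1.2 mM stock) in Tris pH 7.5/MgCl2/EGTA/Triton X-100 buffer were reacted with ATP (300 microM stock) for one hour at ambient temperature.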
Nrf2 block: Nrf2 qHTS screen for inhibitors. AID 504444, 2011. A549 ARE-Fluc reporter, luciferase luminescence, 18-24 h. 360,000 compounds, 2.1% hits. Potency, µM (titrated, usually from 46 µM), without a hit: at the highest dose activity change, negative = inhibition, usual class: inhibitors; note: potency is the fitted concentration of half-maximal effect; nearly all actives have a fitted effect of over 60% in size
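In this cell-based qHTS, ARE-driven firefly luciferase in A549 cells reports Nrf2 activity; the luminescent signal after BugLite lysis is the measured value, with a prior CellTiter-Fluor read for cell health.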
A549 tox: Nrf2 qHTS screen for inhibitors: counterscreen for cytotoxicity; A549 ARE-Fluc cells, CellTiter-Fluor viability, 18-24 h; Potency, µM (titrated, usually from 46 µM), for inactives: at the top dose activity change, negative = cytotoxicity, actives largely listed as inhibitors; 390,000 compounds, 0.16% hits; AID 504648, 2011; note: potency is the fitted concentration of half-maximal effect
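Cytotoxicity counterscreen: CellTiter-Fluor fluorescence was measured in A549 ARE_Fluc cells after 18-24 h of compound exposure in a concentration series. The subsequent BugLite luminescent read reports ARE-luciferase activity.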
Giardia kill: Small Molecules that selectively kill Giardia lamblia: qHTS | activity change, % at 7.66 µM, hits read low | Giardia lamblia trophozoite viability | 340,000 compounds, 0.15% hits; in the data active = activity change below about -80%; inconclusive = between about -30% and that limit;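 note: parasites exposed to compound for two days anaerobically before the ATP read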
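Media and compound were dispensed first, then trophozoites at 100 cells/well; plates sat 48 hrs at 37 deg C without oxygen before ATP luminescence reagent was added and read after 15-30 min at room temperature.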
KB-3-1 cytotox: qHTS assay for MDR1-selective chemotherapeutics: Primary screen using the parental adenocarcinoma cell KB-3-1; Potency, µM (highest dose often 46.1 µM), hits mostly cytotoxic; KB-3-1 viability, CellTiter-Glo ATP luminescence, 72 h; 400,000 compounds, 1.4% hits; AID 1347075, 2019; note: potency is the fitted concentration of half-maximal effect; nearly all actives have a fitted effect of over 60% in size
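Cytotoxicity measured as CellTiter-Glo luminescence after 72 h at 37 C. Compound titrations were pinned onto drug-naive KB-3-1 parental adenocarcinoma cells grown in DMEM with 10% FBS, and normalized data fitted to concentration-response curves.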
Starred values were filed as active, the others as inactive; i = inactive; ? = inconclusive; nt = not tested or not shown; ! = not active in a repeat. Hits are enriched below; roughly 5.7% of the tested compounds scored in any of these assays. Unless noted, calls come from the whole dose curve; as a rule, active = well fitted curve in the direction sought with a large enough effect; inconclusive = small, poorly fitted or top-dose-only effect, or another doubt; inactive = no such curve, though single readings can be large; an effect the other way counts as inactive or inconclusive. Unless noted, % is set by controls: 0 for no effect and ±100 for the full control effect.

SMILES	KB-V1 MDR tox	PI4K2A inh	Nrf2 block	A549 tox	Giardia kill	KB-3-1 cytotox
CC(C)(C)c1ccc(Oc2ccc(N)cn2)cc1	?	2	18µM*	-4%	-5	i
CCOc1ccccc1OCC(=O)Nc1ccc2[nH]c(=O)[nH]c2c1	16µM*	-1	1%	4%	-21	8.2µM*
CC1=Nc2cc(C(=O)N3CCCC3)ccc2Sc2ccc(C)cc21	i	-1	-24%	-1%	12	i
CCOc1ccc(NC(=O)Cn2c(=O)n(Cc3ccc(C(=O)NCc4ccc(C)cc4)cc3)c(=O)c3ccccc32)cc1	i	-1	18µM*	-14%	nt	i
O=C(C[n+]1cccc2cc(Cl)ccc21)c1ccc(I)cc1	i	nt	nt	nt	nt	?
O=C(Nc1ccn(Cc2ccccc2F)n1)c1ccc(COc2cc(Cl)ccc2Cl)o1	4.1µM*	-6	nt	0%	3	i
CC(C)CC1NC(=S)N(Cc2ccccc2)C1=O (centres undefined)	21µM*	1	12%	0%	6	?
Cc1c(C(=O)OC2CCCCC2)[nH]c2c1C(=O)CC(c1ccccc1Cl)C2 (centres undefined)	?	1	-8%	-2%	nt	4.1µM*
O=C(C1CCCN1S(=O)(=O)c1cccc2ccccc12)N1CCN(c2ccccc2)CC1 (centres undefined)	nt	-3	nt	nt	nt	nt
Cc1ccccc1Nc1cc(C(=O)NCc2ccco2)c2ccccc2n1	8.2µM*	5	7%	-1%	1	?
Cc1cccc(-n2cc(-c3ccccc3)c3c(NC(C)C)ncnc32)c1	nt	-22	nt	6%	nt	nt
CN(Cc1ccccc1)c1nc2c(c(=O)[nH]c(=O)n2C)n1Cc1ccccc1	9.2µM*	3	?	-14%	4	i
O=C(NC1CCCCC1)N1CCCC(c2nc3ccccc3[nH]2)C1 (centres undefined)	21µM*	-11	-11%	-5%	6	i
Cc1ccc(C(=O)OCn2ncc(Cl)c(Cl)c2=O)cc1	?	16	?	nt	10	4.6µM*
O=C(OCn1ncc(Cl)c(Cl)c1=O)c1ccc(C(F)(F)F)cc1	6.5µM*	23	3%	-16%	2	7.3µM*
Cc1cc2c(s1)c1cnn(Cc3cccc(Cl)c3F)c(=O)c1n2C	nt	nt	7%	-2%	nt	nt
COc1ccc(CCN2C(=S)N(C)C(=O)C2CC(=O)Nc2ccc(OC)cc2)cc1 (centres undefined)	i	0	10%	-6%	12	i
Cc1cc(C)c(C(=O)c2ccc(C(=O)NC(C)(C)C)cc2)c(C)c1	i	-4	nt	1%	1	i
Cc1cc(NC(=O)C2CCN(S(=O)(=O)c3cccc4nsnc34)CC2)ccc1Br	i	4	-13%	7%	nt	i
CCC(C(=O)NC1CCCC1)N(C(=O)Cn1nnc(-c2ccc(C)o2)n1)C(C)(C)C (centres undefined)	1.2µM*	4	nt	-14%	-9	i
O=C(CSc1nnc(-c2cccnc2)n1C1CCCCC1)NC1CCCCC1	18µM*	3	nt	2%	-4	i
COc1ccccc1-c1cc(C(F)(F)F)nc(S(=O)(=O)CCCC(=O)Nc2cccnc2Cl)n1	i	-3	21µM*	?	3	i
CC(C)CC(COCc1ccc(C(F)(F)F)cc1)N1CCN(C(=O)c2ccc(C(F)(F)F)cc2)CCC1=O (centres undefined)	?	3	23µM*	?	?	?
O=C(Nc1ccccc1)c1cccc(S(=O)(=O)NCc2ccco2)c1	23µM*	-2	16µM*	?	10	?
O=C(Nc1ccc2c(c1)OCCO2)c1ccc(Cl)c(S(=O)(=O)N2CCOCC2)c1	?	-6	-13%	-14%	-4	i
SMILES	KB-V1 MDR tox	PI4K2A inh	Nrf2 block	A549 tox	Giardia kill	KB-3-1 cytotox
COc1ccc(Oc2c(-c3cccs3)cnn(-c3ccc(C)cc3)c2=O)cc1	nt	-7	nt	nt	nt	nt
FC(F)(F)c1cc(CNC2CCC23CCC(c2ccccc2)CC3)ccc1Cl (centres undefined)	nt	4	nt	nt	nt	nt
COC(=O)C1CN(Cc2ccc(F)cc2)CCS(=O)(=O)N1Cc1cn(Cc2ccc(Cl)cc2)nn1 (centres undefined)	nt	-1	nt	nt	nt	nt
CC1CCCCC1N(C(=O)c1cc(C2CC2)on1)C1CCCCC1 (centres undefined)	nt	0	nt	nt	nt	nt
O=C(NCCC1=CCCCC1)C(=O)NCC1OCCCN1S(=O)(=O)c1ccccc1 (centres undefined)	9.2µM*	-1	-6%	0%	-8	i
CCN(Cc1ccccc1)C(=O)c1cc(-c2ccc(OC)c(OC)c2)nc2ccccc12	?	-1	-11%	-11%	8	i
NC(=S)N/N=C/c1ccccc1OCc1cccc(Cl)c1	i	7	?	-8%	11	18µM*
CCC(C)(C)C1CCc2[nH]nc(C(=O)NCCCNC(=O)OC(C)(C)C)c2C1 (centres undefined)	i	2	26µM*	-10%	0	i
Cc1ccc(Cn2c(SCc3ccc(C(=O)N4CCCCC4)cc3)nc3ccncc32)cc1	nt	4	?	-16%	nt	nt
CCOC(=O)[C@@]12CCCC=C1N(CCc1ccc(Cl)cc1)C(=O)[C@H]2CC(=O)NCc1cccc2ccccc12	nt	3	nt	nt	nt	nt
COC1=C[C@H](C(=O)NCc2ccccn2)[C@H](C)[C@@H](c2ccccc2)CC1=O	nt	1	nt	nt	nt	nt
O=C(COc1cccnc1[N+](=O)[O-])Nc1ccccc1Sc1ccccc1	13µM*	-1	2%	6%	-15	i
COc1ccc(-c2cc(C(=O)NN=Cc3ccc(C)s3)[nH]n2)cc1	nt	-1	nt	nt	nt	nt
Cc1cc(C)n(-c2ccc(Cl)c(C(=O)OCC(N)=O)n2)n1	i	-8	10%	7%	3	i
Cc1ccc(Nc2nc(N)nc(-c3oc4ccccc4c3C)n2)cc1	?	-7	?	?	-1	0.18µM*
CC(C)(C)C(=O)Nc1ccc(C(=O)Nc2cc(NC(=O)c3ccc(NC(=O)C(C)(C)C)cc3)cc(C(=O)O)c2)cc1	i	-2	?	-5%	9	i
CCc1ccc(C(=O)NC(=S)Nc2ccc(N3CCOCC3)cc2)cc1	18µM*	-1	?	1%	-3	i
COc1cccc(Nc2nc3cc(C)ccc3nc2NS(=O)(=O)c2ccc(Cl)cc2)c1	15µM*	-3	nt	?	nt	?
COc1ccc(-c2cc(C)no2)cc1S(=O)(=O)Nc1ccccc1	i	-2	17%	-14%	19	?
Cc1ccc2sc(N(CCCN(C)C)C(=O)CCS(=O)(=O)c3ccccc3)nc2c1C	i	0	-17%	-19%	5	16µM*
O=C(NCCC1=CCCCC1)c1ccc(Cl)c(S(=O)(=O)N2CCOCC2)c1	i	2	?	6%	-15	i
